Screening results as filed in PubChem BioAssay.
HT1080 IDH1KD tx – HT-1080 IDH1 knockdown cell toxicity (counter line); HT-1080 IDH1 knockdown viability, ATP luminescence, 48 h; Potency, µM (top dose mostly 46.1 µM), inactives show at the highest dose activity, negative = toxicity, most hits filed as cytotoxic; 2% of 360,000 active; AID 686971;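 also: potency is read from the fitted curve at half-maximal effect; 0% = DMSO wells and -100% = cell-free medium wells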
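Using the IDH1-knockdown HT-1080 line run in the same batch and compound series as the NT line, viability after 48 h at 37 °C was determined by CellTiter-Glo luminescence and expressed as % activity.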
HT1080NT lethal – kills 2HG-producing HT-1080-NT fibrosarcoma cells; HT-1080-NT fibrosarcoma viability, CellTiter-Glo ATP luminescence, 48 h; Potency, µM (titrated, usually from 46.1 µM), without a hit: at the top dose activity, negative = less viability, most hits filed as cytotoxic; 1.6% of 360,000 active;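 also: NT is the 2HG producing partner of a matched IDH1 knockdown line; potency is read from the fitted curve at half-maximal effect; 0% = DMSO-treated cells and -100% = media-only wells without cells; nearly all actives have a fitted effect of over 55% in size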
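Read-out is CellTiter-Glo luminescence after 10 minutes at room temperature, following 48 hours' compound treatment of HT-1080-NT cells (750 cells/well, RPMI, 5% FBS, 37 degrees C).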
DT40 TDP1 CPT – growth inhibition of DT40 Tdp1-/-;hTDP1 cells with camptothecin (screen for TDP1 inhibitors). 12% of 420,000 active. AID 686979. Potency, µM (series often up to 46.2 µM), without a hit: top-dose activity change, negative = growth inhibition, actives largely listed as inhibitors. chicken DT40 Tdp1-/-;hTDP1 cells + 20 nM CPT, ATP luminescence, 48 h; also: potency is read from the fitted curve at half-maximal effect; nearly all actives have a fitted effect of over 55% in size
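Chicken DT40 Tdp1-/- cells complemented with human TDP1, 400 cells/well, exposed to compounds plus 20 nM camptothecin for at least 48 h at 37 C; viability read as ATP content by CellTiter-Glo luminescence.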
TDP1 cell noCPT – qHTS for Inhibitors of human tyrosyl-DNA phosphodiesterase 1 (TDP1): qHTS in cells in absence of CPT. DT40 Tdp1-/- hTDP1 cells, no CPT, ATP luminescence, 48 h. Potency, µM (highest dose often 46.2 µM), for inactives: top-dose activity change, negative = growth inhibition, usual class: inhibitors. 15% of 420,000 active. AID 686978, 2013; also: potency is read from the fitted curve at half-maximal effect; nearly all actives have a fitted effect of over 55% in size
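Readout: luminescence from CellTiter-Glo after 30 min in the dark at RT. Cells: DT40 Tdp1-/- with stable hTDP1, 400/well. Exposure: compounds alone, ≥48 hr, 37 °C.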
IL1B secr inh – inhibitors of inflammasome signaling (IL-1 beta secretion). THP-1 LPS/ATP IL-1B secretion, AlphaLISA, 16 h; active compounds read low. activity change, % at 57.5 µM. 4.7% of 360,000 active; in the data active = activity change below about -50%; inconclusive = mostly about -30% to -49%
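THP-1 cells pretreated 1 hr with compounds (up to 57.5 uM final), then stimulated with LPS (250 ng/mL final) plus ATP (1.25 mM final); secreted IL-1B measured by AlphaLISA after 16 hr, decreased signal indicating inhibition.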
* = called active by the depositor; i = inactive; ? = inconclusive; / = not tested or not shown; [ ] = remark or other dose. An excerpt weighted towards active compounds, which were near 19% of everything screened. Unless noted, calls follow the shape of the dose curve; as a rule, active = well fitted curve in the direction sought with a large enough effect; inconclusive = small, poorly fitted or top-dose-only effect, or another doubt; inactive = no such curve, though single readings can be large; an effect the other way counts as inactive or inconclusive. Unless noted, % is scaled to controls: 0 for no effect and ±100 for the full control effect.

SMILES | HT1080 IDH1KD tx | HT1080NT lethal | DT40 TDP1 CPT | TDP1 cell noCPT | IL1B secr inh
CCCn1c(N)c(C(=O)CN(C)CC(=O)Nc2cc(C)ccc2C)c(=O)[nH]c1=O | 0% | 1% | 13µM* | 13µM* | 11
O=[N+]([O-])c1cccc(-c2nc(NCc3ccccc3)c3ccccc3n2)c1 | -9% | 0% | ? | ? | 19
COc1cc(OC)c(OC)cc1CNCc1ccco1 | 2% | 20% | 12% | -16% | -8
COc1cccc(-c2cn3c(n2)sc2cc(C(=O)NCc4ccccc4F)ccc23)c1 | / | / | ? | 16µM* | /
O=c1cc(CSc2nnc(-c3ccco3)o2)c2ccccc2[nH]1 | ? | 11% | ? | -23% | -4
C[C@@H](NC(=O)Cn1cnc2c(OCc3ccccc3)ncnc21)c1cccc2ccccc12 | ? | ? | ? | ? | -19
N#C/C(C(=O)Oc1ccccc1)=C1/Nc2ccccc2-c2ccccc21 | 11% | -1% | ? | ? | -12
COc1ccccc1-c1cnc(C(O)c2ccc(Cl)cc2C)[nH]1 (stereo unspecified) | ? | -30% | ? | 18µM* | -2
COc1cccc(C(C(=O)NC2CCCC2)N(C(=O)c2ccco2)c2ccc(-n3cnnn3)c(C)c2)c1OC (stereo unspecified) | 0% | 1% | ? | 2.9µM* | -6
O=C(Nc1ccc(Cl)cc1C(=O)c1ccccn1)c1ccccc1 | 0% | 4% | -3% | ? | 7
O=C(c1ccc(-c2nnc(Nc3cccc(Cl)c3)c3ccccc23)cc1)N1C[C@H]2C[C@H](C1)c1cccc(=O)n1C2 | ? | ? | ? | 16µM* | ?
CCCCNC(=O)C1CCC(CNS(=O)(=O)c2ccc(Cl)cc2)CC1 (stereo unspecified) | / | / | -11% | -10% | /
Cc1cccc(C(=O)NCC(c2ccc(F)cc2)N2CCOCC2)c1 (stereo unspecified) | 9% | ? | 1% | 1% | -5
CO[C@H]1[C@H](NC(=O)c2ccncc2)c2ccccc2C12CCN(C(=O)c1ccoc1)CC2 | / | / | 17%[9.04 µM] | 4% | /
COC(=O)c1ccc(SCC(=O)N2CCC(C)CC2)c([N+](=O)[O-])c1 | -4% | -3% | -28% | ? | 20
COc1cc(C2CC(=O)Nc3c2c(=O)n(C)c(=O)n3C)cc(OC)c1OC (stereo unspecified) | / | / | 4% | 4% | /
CCCNC(=O)C1(C)CCN(C(=O)c2c(Cl)cccc2Cl)C1 (stereo unspecified) | 6% | 7% | 0% | 6% | -10
CN(C)c1ccc(CNC(=O)c2cc(S(=O)(=O)N3CCOCC3)cn2C)cc1 | 1% | 25% | 2% | -28% | -5
CCc1nn(CC(=O)NCCOC)c(=O)c2cc3cc(F)ccc3n12 | / | / | 17% | 2% | /
OCC1OC(n2cnc3ncccc32)C(O)C1O (stereo unspecified) | ? | 21µM* | 7.3µM* | 6.5µM* | 16
CC(=O)Oc1ccc(C2(c3ccc(OC(C)=O)cc3)Oc3ccccc3NC2=O)cc1 | / | / | ? | 19µM* | /
COc1cccc(N2CCN(C(=O)c3ccc4nc(N5CCCCC5)sc4c3)CC2)c1 | 0% | 8% | ? | 16µM* | ?
COc1ccc(-c2csc(NC(=O)c3c(C)noc3C)n2)cc1 | 1% | 3% | 15µM* | 23µM* | -52*
COc1cccc(/C=C/C(=O)c2ccc(C)c([N+](=O)[O-])c2)c1 | -24% | ? | ? | 21µM* | -83*
CC(=O)N1CCC2(CCCN(Cc3cc(C(F)(F)F)cc(C(F)(F)F)c3)C2)CC1 | / | / | -22% | ? | /
SMILES | HT1080 IDH1KD tx | HT1080NT lethal | DT40 TDP1 CPT | TDP1 cell noCPT | IL1B secr inh
CCOC(=O)C1CCN(c2ncnc3c2nnn3C)CC1 | / | / | -9% | -14% | /
COCCNC(=O)c1cnc2sc(N3CCCCC3)nn2c1=O | / | / | 1% | -4% | /
Cc1ccccc1Cn1cnc2nc3c(cc2c1=O)CC(C)CC3 (stereo unspecified) | / | / | 16µM* | 2.6µM* | /
O=C(NC(c1ccccc1)c1ccccc1)c1ccc(=O)[nH]n1 | 0% | 2% | ? | ? | 2
CC(=O)c1cccc(NC(=O)/C=C/c2ccc(S(=O)(=O)N3CCOCC3)cc2)c1 | 14% | 19% | ? | 18µM* | -15
O=C(Nc1ccccc1[N+](=O)[O-])c1csnn1 | / | / | -1% | 1% | /
CCOc1ccc(C2CC(c3ccc(F)cc3)n3ncnc3N2)cc1 (stereo unspecified) | 3% | 4% | ? | 21µM* | -12
CC(C)[C@H](NC(=O)[C@@H]1Cc2c([nH]c3ccccc23)C2c3ccccc3C(=O)N21)C(=O)N1CCC[C@@H]1C(=O)O (stereo partly specified) | -2% | -1% | 1% | -30% | 37
CCC(C(=O)OCC(=O)NC(=O)c1ccccc1OC)c1ccccc1 (stereo unspecified) | 7% | 11% | 4% | 3% | 4
CCC(=O)N1CCCc2cc(S(=O)(=O)N3CCCc4ccccc43)ccc21 | ? | -14% | 26µM* | 18µM* | 8
CC1=NN(C(N)=S)C(=O)C1N=Nc1cccc(Cl)c1C (stereo unspecified) | -28% | -10% | 13µM* | 8.2µM* | 13
O=C(Nc1ccc(Cl)cc1)C1Cc2c(-c3cccc(F)c3)ccnc2O1 (stereo unspecified) | ? | ? | ? | 18µM* | -64*
Oc1ccccc1-c1nnc2n1CCCCC2 | 3% | 5% | 12% | -15% | 0
COc1ccc(C2=CC(=O)OC3(CCCCC3)O2)cc1 | 10% | 6% | -19% | ? | 18
N#Cc1ccc(CSc2nc3c(c(=O)[nH]2)CCC3)cc1 | / | / | -1% | -15% | /
CCNC(=O)c1c(NC(=O)c2cc(-c3cc(C)ccc3O)n[nH]2)sc2c1CCCC2 | 17% | 23% | ? | 16µM* | 9
Cc1ccc2nc(NC(=O)C3CCN(S(=O)(=O)c4cc([N+](=O)[O-])ccc4Cl)CC3)sc2c1 | -25% | -4% | 9.2µM* | 6.5µM* | ?
O=C(Nc1ccccc1)N(Cc1ccccc1)CC(O)C(F)(F)F (stereo unspecified) | 2%[9.24 µM] | -1% | 14% | 13% | -3
Cc1ccccc1CN1CCN(c2ccc(S(=O)(=O)N3CCCC3)cn2)CC1 | 5% | 5% | ? | ? | -1
CN1C(=O)c2ccccc2Sc2ccc(NC(=O)N3CCCC3)cc21 | -12% | -24% | ? | ? | -15
Cc1cccc(NC(NC(=O)Cc2ccccc2)C(Cl)(Cl)Cl)c1 (stereo unspecified) | 1% | 2% | 18µM* | 21µM* | -8
O=C(O)c1ccc(CNC(=O)C2CCN(S(=O)(=O)c3cccs3)CC2)cc1 | 1% | 1% | 1% | 13% | 21
COc1ccc(C(=O)Nc2ccccc2)cc1NC(=O)c1ccc([N+](=O)[O-])cc1 | -13% | 0% | -27% | ? | -63*
COc1ccc(NC(=O)CSc2ccc(-c3sc(C)nc3C)nn2)cc1OC | 21% | 17% | ? | 8.2µM* | i
